Assay results published in PubChem BioAssay (NCI).
The panel holds about 83,000 compounds, 20% with a hit somewhere; the sample as a whole holds those more often.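 Cell lines were cultured in 96-well plates, exposed to a single compound concentration, and assessed for percent growth 48 hours later.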 Unmarked numbers belong to inactive results. The calls were made as follows: active = growth percent below 10; inactive = the rest.

Tested on: M14 melanoma
Experiment: NCI-60 one-dose screen, 48 h (100 = growth as untreated, 0 = no growth, -100 = all killed)
Settings: 10 µM unless noted

| Compound | growth |
| --- | --- |
| NC(=NCCCOc1ccc(F)cc1)Nc1ccc(I)cc1 | 59.6% |
| Cc1cc2nc3c4cccc(O)c4n(CCN(C)C)c3nc2cc1C | 44.2% |
| Oc1ccc(C(c2ccc(O)cc2)c2ccc(Br)cn2)cc1 | 78.8% |
